Only a selection was taken, and hits are over-represented in it overall.
AmpC detergent = blocks E. coli AmpC beta-lactamase in detergent assay. P00811. AmpC hydrolysis of nitrocefin, absorbance 480 nm, 0.01% Triton. Potency, µM (highest dose often 114 µM), inactives show at the highest dose activity change, negative = inhibition, actives largely listed as inhibitors. 370,000 tested, 0.041% active. AID 485294;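 note: potency is the fitted concentration of half-maximal effect; 0% = no-compound wells and -100% = no-enzyme wells; nearly all actives have a fitted effect of over 25% in size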
Target sequence (P00811 whole entry, looked up): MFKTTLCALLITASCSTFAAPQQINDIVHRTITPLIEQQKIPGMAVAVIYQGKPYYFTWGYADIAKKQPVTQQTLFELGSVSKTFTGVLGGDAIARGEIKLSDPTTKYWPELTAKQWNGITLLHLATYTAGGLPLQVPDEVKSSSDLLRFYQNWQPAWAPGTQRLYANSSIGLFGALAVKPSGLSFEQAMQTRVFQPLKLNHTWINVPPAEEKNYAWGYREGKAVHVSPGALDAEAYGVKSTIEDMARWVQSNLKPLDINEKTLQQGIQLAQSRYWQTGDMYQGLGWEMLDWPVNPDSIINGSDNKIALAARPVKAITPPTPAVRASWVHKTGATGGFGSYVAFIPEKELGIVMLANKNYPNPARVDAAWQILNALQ
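AmpC (5.3 nM in the dispensed reagent) in 20 mM phosphate pH 7.0 with 0.01% (detergent screen) or 0.0001% Triton X-100 was preincubated with compounds for 15 min at room temperature. Nitrocefin was then added from an 800 uM solution, and hydrolysis was followed at 480 nm.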
Shiga toxin inh = inhibitors of Shiga toxin in Vero cells. Vero cells, Shiga toxin protein synthesis inhibition reporter. inhibition, % at 38.7 µM. 290,000 tested, 9.2% active. AID 2315; in the data active = inhibition mostly above about 28%, no sharp cut-off; inactive = mostly below about 43%; note: 0% is about no effect
AmpC no deterg = AmpC beta-lactamase inhibition without detergent | P00811 | AmpC nitrocefin hydrolysis, absorbance 480 nm, 0.0001% Triton | Potency, µM (titrated, usually from 57.1 µM), for inactives: at the top dose activity change, negative = inhibition, actives largely listed as inhibitors | 330,000 tested, 0.52% active | AID 485341;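 note: potency is the fitted concentration of half-maximal effect; plate controls were no compound for no effect and no enzyme for full effect; nearly all actives have a fitted effect of over 20% in size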
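AmpC (5.3 nM in the dispensed reagent) in 20 mM phosphate pH 7.0 with 0.01% (detergent screen) or 0.0001% Triton X-100 was preincubated with compounds for 15 min at room temperature. Nitrocefin was then added from an 800 uM solution, and hydrolysis was followed at 480 nm.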
NS1 function inh = blocks influenza NS1 protein function; Potency, µM (top dose mostly 46.1 µM), for inactives: at the highest dose activity, positive = more growth; 270,000 tested, 0.4% active; AID 2326; calls by dose curve; note: potency is the fitted concentration of half-maximal effect; actives are rising curves; nearly all actives have a fitted effect of over 50% in size
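Growth recovery, yeast-based: influenza A NS1 expressed in S. cerevisiae causes slow growth, and suppressors are detected by OD600. The parent strain without NS1 is used as positive control.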
Cycloheximide cs = counter-screen for Shiga toxin inhibitors: cycloheximide protein synthesis inhibition; AID 2314; 300,000 tested, 12% active; cell reporter, cycloheximide protein synthesis inhibition counterscreen; max response, %; in the data active = max response mostly above about 13%, no sharp cut-off; inactive = mostly below about 14%; note: read at 38.3 µM for the half of the compounds with a filed dose; 0% is about no effect
Numbers without * were called inactive; ? = inconclusive; . = no result shown; + = active, no number. Unless noted, calls come from the whole dose curve; as a rule, active = well fitted curve in the direction sought with a large enough effect; inconclusive = small, poorly fitted or top-dose-only effect, or another doubt; inactive = no such curve, though single readings can be large; an effect the other way counts as inactive or inconclusive.

SMILES | AmpC detergent | Shiga toxin inh | AmpC no deterg | NS1 function inh | Cycloheximide cs
Cc1cccc(NC(=O)CCN2C(=O)c3ccccc3C2=O)c1 | 3.7% | -7.2 | -18.3% | 20.2% | 0.6
Cc1ccnc2nc(NC(=O)c3ccco3)nn12 | -11.5% | 47.8* | -12.3% | 2.8% | 25.7*
COc1ccc(OCc2cc(C(=O)NC(C)Cc3ccccn3)no2)c(Cl)c1 (stereo unspecified) | -0.5% | 37.1* | 76.5% | -37.4% | 34.7*
CC1(C)CC(=O)c2sc(NS(C)(=O)=O)nc2C1 | -5.7% | -3.5 | . | -6.5% | -3.7
CCOC(=O)c1c(C)nc(-c2ccccc2)nc1N | ? | 122.9* | -24.0% | -9.0% | 33.0*
CCOc1ccc(C(=O)Nc2nnc(S(=O)(=O)Nc3ccccc3)s2)cc1 | 18.7% | . | . | . | .
O=C(CCCN1C(=O)NC2(CCCC2)C1=O)Nc1cccc(S(=O)(=O)N2CCOCC2)c1 | -11.2% | . | 10.3% | . | .
COc1ccccc1Nc1nc(N)nc(CSc2nccn2C)n1 | 4.2% | 44.7* | -8.9% | 1.0% | 5.9
O=c1cc(CCl)nc2sc3ccccc3n12 | 0.3% | 23.7 | -17.9% | . | 11.9
CCOc1ccc(C(=O)NCc2ccccc2OC)cc1 | -3.8% | + | 9.3% | ? | 10.6
CC(C)c1ccc(S(=O)(=O)NCc2ccc3c(c2)CCN3C(=O)c2ccccc2)cc1 | -3.3% | . | . | . | .
Cc1ccc(NC(=O)NC2CCCCCCC2)cc1C | 2.1% | 18.8 | -23.4% | 4.8% | 27.2
CCc1ccc(C(=O)NCc2cccs2)s1 | ? | 89.2* | -19.8% | -4.6% | 36.6*
CS(=O)(=O)N1CCN(c2c(Cl)cccc2[N+](=O)[O-])CC1 | -6.3% | -5.6 | -12.5% | 1.0% | -2.5
CCOCCc1nn2c(=O)cc(COC(=O)c3ccco3)nc2s1 | -2.8% | . | . | . | .
CC(=O)Oc1c(I)cc(I)cc1C(=O)Nc1ccc(Cl)cc1 | 9.0% | 36.3 | -52.6% | -76.8% | 23.9*
O=C(CSc1nc2ccccc2o1)Nc1nc(-c2ccccc2)cs1 | -6.2% | 110.6* | -46.7% | 11.7% | 71.9*
Cc1cc2oc(=O)cc(CSc3nc(N)cc(N)n3)c2cc1C(C)C | -6.4% | -20.7 | 2.82µM* | 11.8% | -7.3
COc1cccc(OC(=O)CSc2nnc(-c3ccc4c(c3)OCO4)o2)c1 | -6.5% | . | . | . | .
CCN(CC)CCCn1c2c(c(SCC(=O)Nc3ccc(OC(F)(F)F)cc3)nc1=O)CCC2 | ? | . | 90.0% | . | .
O=C(N/N=C/c1ccccn1)c1cc(C2CC2)[nH]n1 | -0.3% | 111.3* | -14.6% | -0.5% | 37.9*
S=C(NCCc1ccccc1)N1CCc2ccccc2C1 | -2.1% | 116.4* | -11.4% | -8.4% | 67.0*
CCOc1ccc(C(=O)c2cccs2)cc1 | -15.0% | 43.6 | -9.1% | -15.0% | 27.5*
CC(C)CC(=O)Nc1ccc2c3c(cccc13)CC2 | -9.8% | -5.8 | -11.7% | 10.7% | -1.5
O=C(NN=C1CCCC1)c1ccn[nH]1 | -6.7% | 104.3* | -10.9% | 5.8% | 56.0*
SMILES | AmpC detergent | Shiga toxin inh | AmpC no deterg | NS1 function inh | Cycloheximide cs
CCOC(=O)N1CCN(S(=O)(=O)c2c(C(=O)N3CCCCC3)c(C)n(C)c2C)CC1 | -0.1% | -4.3 | 22.0% | 0.2% | -6.9
O=C1C2C3C=CC(C4CC34)C2C(=O)N1/N=C/c1ccc([N+](=O)[O-])o1 (stereo unspecified) | 6.9% | 16.0 | -8.2% | . | 21.9*
COc1cc(C=C2C(=O)OC(C)(C)OC2=O)ccc1OCC(=O)Nc1ccccc1 | -1.2% | 95.0* | -14.7% | 3.9% | 16.6*
Cc1cc(C)n(/N=C/c2c[nH]c3ccccc23)c(=O)c1 | -19.5% | -10.7 | -6.9% | -7.8% | -1.5
O=C(Nc1ccc(N2CCOCC2)cc1)C1CCCCC1 | 0.8% | 85.2* | . | -0.4% | 22.4
O=C(Nc1ccc(Cl)cc1)c1ccc(-n2cccn2)c([N+](=O)[O-])c1 | -11.5% | 30.2 | -40.9% | 15.3% | 23.6*
COc1cc(/C=C/C(=O)N2CC(C)OC(C)C2)cc(OC)c1OC (stereo unspecified) | 0.9% | -4.1 | 8.7% | 2.1% | -2.6
O=C1c2cccnc2C(=O)N1c1cccc(-c2nc3ccccc3o2)c1 | -0.2% | 67.5* | -11.2% | -1.1% | 34.0*
CCCCOc1ccc(-c2nn(-c3ccccc3)cc2C2NC(=O)NC(C)=C2C(=O)OC)cc1 (stereo unspecified) | 4.0% | . | . | . | .
O=C(COc1ccc2ccccc2c1Br)Nc1ncn[nH]1 | -2.7% | 76.0* | -7.1% | 21.1% | 31.9*
CN(C)CCCNc1cc(C(C)(C)C)nc2c(-c3ccc(Cl)cc3)cnn12 | -6.4% | 52.9* | 102.0% | 8.5% | 40.0*
Cc1ccc(SC(C)c2nc(-c3ccccc3)no2)cc1 (stereo unspecified) | -7.3% | 43.7 | -18.7% | -9.2% | 23.1*
CC1CCC(NC(=O)c2cccc(S(=O)(=O)N3CCN(c4ccccc4)CC3)c2)CC1 (stereo unspecified) | -13.9% | . | -10.5% | . | .
CCOc1ccc(/C=C/c2nc(C#N)c(NCCCOC)o2)cc1 | -4.6% | 5.6 | 20.4% | -0.2% | -1.5
COc1cc(NS(=O)(=O)c2ccc(NC(=O)C(C)Oc3ccc(Cl)cc3Cl)cc2)nc(OC)n1 (stereo unspecified) | -2.6% | . | . | . | .
O=C(NCc1ccccc1Cl)c1ccc(CSCc2cccc(F)c2)o1 | -7.3% | . | . | . | .
N/C(=N\OC(=O)c1ccc(F)cc1)c1ccccc1 | -1.2% | 150.4* | -12.0% | -63.7% | 58.8*
CCOC(=O)CCNCc1ccc(F)cc1 | -7.3% | -17.3 | -28.5% | 1.3% | -1.9
O=C(NC(=S)N1CCCc2ccccc21)c1ccc([N+](=O)[O-])cc1 | 3.6% | 58.5* | 2.0% | 14.1% | 47.4*
COC(=O)Cc1c(C)c2ccc(OC(C)C)cc2oc1=O | 4.2% | 96.3* | -11.6% | -5.0% | 47.8*
COc1ccc(-c2nc(C)c(CCNC(=O)C(=O)Nc3ccccc3OC)s2)cc1 | 3.1% | . | . | . | .
CCc1ccc(NC(=O)Cn2c(=O)oc3cc(S(=O)(=O)N4CCCCCC4)ccc32)cc1 | 12.9% | . | . | . | .
COc1ccccc1NC(=O)Nc1nnc(-c2ccco2)s1 | 0.9% | 17.5 | -6.3% | 9.9% | -0.3
O=C(Nc1cccc(NC(=O)c2cccc(F)c2)n1)c1cccc(F)c1 | -2.9% | 70.0* | -43.5% | -6.2% | 23.3*
CC(=O)NCCC(=O)Nc1nc2c(ccc3ccccc32)s1 | ? | 19.6 | 6.5% | 3.5% | 14.9*
SMILES | AmpC detergent | Shiga toxin inh | AmpC no deterg | NS1 function inh | Cycloheximide cs
Cc1ccccc1NC(=O)COc1ccc(Br)cc1C | ? | 54.4* | -26.1% | -12.9% | 41.1*
CCN(Cc1ccncc1)C(=O)c1cc(COc2c(F)cccc2F)on1 | -9.8% | -2.5 | 9.7% | -11.6% | 9.2
CCOc1ccc(C(=O)NCc2ccco2)cc1 | -2.2% | 62.7* | -15.9% | -17.2% | 41.1*
Cc1cccc(NC(=O)Nc2cc(C)cc(C)n2)c1 | 4.2% | 148.3* | -24.3% | 0.3% | 64.5*
CC1CC(C)CN(C(=O)CSc2nnc(-c3ccco3)o2)C1 (stereo unspecified) | ? | 47.3 | -1.4% | -2.7% | 13.1*
Cc1ccc(S(=O)(=O)N(CC(=O)Nc2ccc3c(c2)OCO3)c2cc(Cl)cc(Cl)c2)cc1 | 13.8% | . | . | . | .
